The results in this text go back to ChEMBL document CHEMBL4513216, “Probing the Open Global Health Chemical Diversity Library for Multistage-Active Starting Points for Next-Generation Antimalarials” (ACS Infect Dis, 2020).

In all, about 68,000 compounds went through this assay and about 2,700 (4%) showed an effect of 50% or more. This is one part of a sample in which strong results are shown more often than they occur.

This assay concerns Plasmodium berghei. Nature of the assay: Screen against P. berghei liver stage (PbLuc), transformed with Luciferase, at 2uM. Format: functional, HepG2. The following applies: tested at 2 uM.
As for `Cc1nn(C)c(Cl)c1C1CCCN1Cc1nc(C2CC2)no1` (stereo not drawn), the INHIBITION stood at 51.94%.
With `Cc1nc(C2CCCN(C(=O)CCn3ccccc3=O)C2)no1` (stereo not drawn), the INHIBITION is reported as 47.23%.
Take `O=C(NCC1CCCOC1)c1ccc(-c2ccccc2)[nH]c1=O` (stereo not drawn): the INHIBITION is 4.96%.
With `CNC(=O)C(C)CNC(=O)c1coc(COc2cccc(F)c2F)n1` (stereo not drawn), the INHIBITION stood at 16.32%.
As to `COc1ccccc1CCN1CCCC(CN(C)Cc2ccc(C)o2)C1` (stereo not drawn), the INHIBITION is given as -4.64%.
Regarding `CCC(C)NC(=O)NCc1cc2n(n1)CCCN(C1CCCCC1)C2` (stereo not drawn), the INHIBITION turned out to be -15.12%.
In the case of `O=C(NCCOc1ccc(Cl)cn1)Nc1cccnc1` it was -1.56%; in that of `CC(O)CNc1ccc(C#N)cc1C(F)(F)F` (stereo not drawn), 25.48%.
On to `N#CCCn1nc(C(F)(F)F)c2c1CCC2`, for which the INHIBITION amounted to 10.83%.
On to `Cc1cc(C[C@@H]2COC[C@@H]2NC(=O)CCN2Cc3ccccc3C2)on1`, for which the INHIBITION was 14.1%.
In the case of `CCOc1ccc2[nH]c(=O)c(CN3CCN(S(N)(=O)=O)CC3)cc2c1` it was 43.05%; in that of `CC(C)N(Cc1ccc(C#N)cc1)Cc1nnsc1Cl`, 22.34%; in that of `CC(CN1CCCC1=O)NC(=O)c1ccc(C(F)(F)F)[nH]c1=O` (stereo not drawn), -85.12%.
In the case of `CS(=O)(=O)N1C[C@@H]2CC[C@H]1CN(Cc1ccncc1)C2` it was -56.9%; in that of `COc1ncc(NCc2ccc(F)cc2)cc1C(N)=O`, 17.18%.
`CN(C)c1nccc(C2CN(c3cnccn3)CCO2)n1` (stereo not drawn): the INHIBITION was determined as 57.47%.
Consider `CCN1CCCC(NC(=O)c2ccc(C)[nH]c2=O)C1` (stereo not drawn), for which the INHIBITION is reported as -53.67%.
Consider `Cc1nc(C)n(CC2CCCCN2Cc2cn3ccccc3n2)n1` (stereo not drawn), for which the INHIBITION worked out at -0.05%.
Under `Cc1cc(CN(C)C(=O)NCc2ccnc(SC(C)(C)C)c2)no1` stands 14.69%.
In the case of `CCCOCCN1CCC2(CC1)CC(=O)N(Cc1cc(F)cc(F)c1)C2`, the INHIBITION is on record as 7.13%.
In the case of `O=C([C@@H]1COC[C@H]2CN(c3ccncn3)C[C@H]21)N1CCCC1` it was 25.58%; in that of `CCc1ccc(CN2CCN(c3cccc(OC)c3)C(=O)C2)nc1`, -18.92%.
As for `Cc1cnccc1CN1Cc2ccccc2OC2(CCC(CO)CC2)C1` (stereo not drawn), the INHIBITION stood at 19.76%.
Regarding `CC(C)Cn1cc(C(=O)NC2CCS(=O)(=O)C2)c2ccccc2c1=O` (stereo not drawn), the INHIBITION was determined as -70.1%.
Turning to `COCC(=O)NC(Cc1cc(N(C)C)nc(C2CC2)n1)c1ccccc1` (stereo not drawn), the INHIBITION is recorded as 7.93%.
As to `Cc1ccccc1-c1cc(NC(=O)NC2CC2)n(CCO)n1`, the INHIBITION amounted to 57.75%.
For the compound `COc1ccc(CCN2CCCC(CN(C)Cc3ccc(C)o3)C2)cc1` (stereo not drawn), the INHIBITION is 54.59%.
For the compound `COc1ccc2cc(C(=O)N3CCCCC3Cn3cccn3)[nH]c2c1` (stereo not drawn), the INHIBITION is listed as -28.85%.
In the case of `c1cc(-c2nn3c(CN4CCOCC4)nnc3s2)ccn1` it was 2.88%; in that of `O=C(C1CC1)N1CCC2(CC1)OCCO2`, 56.99%.
As to `Cc1cc(C)nc(N2CCC(c3ccnc(N(C)C)n3)CC2)n1`, the INHIBITION is listed as -42.91%.
Consider `Cc1nc(CN(Cc2cccnc2)Cc2ccsc2)c[nH]1`, for which the INHIBITION came out at 2.76%.
In the case of `COCCN1C(=O)C[C@H]2[C@H]1CCN2Cc1ccccc1`, the INHIBITION was -34.48%.
As to `CN1C(=O)CC(C(=O)O)C12CCN(c1ccc3cccc(Cl)c3n1)CC2` (stereo not drawn), the INHIBITION was -1.78%.
Turning to `CC(C)SCC(=O)NCc1cc2n(n1)CCCN(C1CCCCC1)C2`, the INHIBITION worked out at 50.02%.
As for `CC(NC(=O)CCn1cccn1)c1ccc2c(c1)OCCO2` (stereo not drawn), the INHIBITION is recorded as -17.31%.
In the case of `CC(=O)N1CCC(Cc2cncc(-c3c(C)n[nH]c3C)n2)C1` (stereo not drawn) it was 23.22%.
On to `CCc1nc(N)nc(N2CCCC3(CCN(C)CC3)CC2)c1C`, for which the INHIBITION is on record as -17.39%.
`COc1ccc2c(ccn2CCCN)c1`: the INHIBITION is recorded as -19.92%.
On to `O=C(N[C@@H]1CN(Cc2ccco2)[C@@H]2CCCO[C@@H]21)c1cscn1`, for which the INHIBITION is listed as -2.81%.
With `CNS(=O)(=O)c1ccc(C(=O)NCc2ccnc(OC)c2)cc1`, the INHIBITION is listed as 27.44%.
In the case of `CNC(=O)[C@@H]1C[C@H](N)CN1S(=O)(=O)c1cc(C)c(Cl)cc1C` it was 25.45%; in that of `COc1cc(NC(=O)c2ccccc2F)c(C(=O)N(C)C)cc1OC`, 5.52%; in that of `CCN(C)c1cc(CNC(=O)CNC(=O)CC2CCCCC2)ccn1`, -15.05%.
Consider `Cc1cc(C[C@@H]2COC[C@@H]2NC(=O)CN2CCc3ccccc3C2)on1`, for which the INHIBITION came out at 54.49%.
In the case of `Cc1ccc(C(=O)N(C)CC(=O)Nc2cccc(C)n2)cn1`, the INHIBITION was determined as 23.76%.
In the case of `CC(C)n1cc(CN2CCCN(C(=O)C(C)n3cccn3)CC2)cn1` (stereo not drawn), the INHIBITION is given as -86.2%.
For the compound `CCn1cc(C(=O)N(C)Cc2c(F)cccc2Cl)cn1`, the INHIBITION came to 53.13%.
For `CCC(=O)Nc1cc(Cl)ccc1C(=O)N(C)Cc1noc(CC)n1`, the INHIBITION is given as 1.1%.
For `CCCNC(=O)NCc1nc(C)c(C)o1`, the INHIBITION is 22.34%.
For the compound `Cc1cc(C)nc(C2CCN(c3ccncn3)C2)n1` (stereo not drawn), the INHIBITION came out at 80.06%.
In the case of `Nc1nnc(C2CC(=O)N(c3ccccc3)C2)s1` (stereo not drawn), the INHIBITION was determined as 74.36%.
In the case of `Oc1cc(C2CCCN(Cc3cccs3)C2)nc(-c2ccccn2)n1` (stereo not drawn) it was 30.29%; in that of `COC(=O)C(NC(=O)Nc1ccc(C(C)=O)cc1)C(C)C` (stereo not drawn), -7.05%.
On to `CCNc1cc2c(nn1)CCN(C(=O)c1cccc3c1OCO3)C2`, for which the INHIBITION stood at 1.63%.
On to `CC1CN(C(=O)Nc2cc(C(F)(F)F)c[nH]c2=O)CC(C)(C)O1` (stereo not drawn), for which the INHIBITION turned out to be 51.31%.
In the case of `Cc1nc(CNC(=O)NC(C)c2ccc3c(c2)OCCCO3)cs1` (stereo not drawn) it was -10.62%; in that of `COc1ccnc(CN2CCC=C(C(C)NC(C)=O)C2)c1OC` (stereo not drawn), 21.97%; in that of `CC(=O)N1N=C(c2cccs2)OC1C(=O)Nc1ccc(C(C)C)cc1` (stereo not drawn), 19.09%.
Consider `CCN1CCc2c(cccc2NC(=O)N(C)C2CCSC2)C1` (stereo not drawn), for which the INHIBITION was 51.9%.
Under `COCCC(=O)N1CCCC1c1nc(O)cc(C(C)C)n1` (stereo not drawn) stands -1.69%.
For the compound `Cn1cc(C2CCCN2Cc2csc(Cc3ccccc3)n2)cn1` (stereo not drawn), the INHIBITION is 3.48%.
With `CCCOc1cc(C)ccc1NC(=O)N(C)Cc1cnn(C)c1`, the INHIBITION is listed as -31.72%.
Turning to `CCOC(=O)Cn1nnnc1-c1ccccc1`, the INHIBITION was determined as 23.9%.
Take `CCCC(C)NC(=O)c1ccc(-c2ccco2)[nH]c1=O` (stereo not drawn): the INHIBITION is -1.87%.
In the case of `CNC(=O)[C@@H]1C[C@H](N)CN1S(=O)(=O)c1cc(Cl)cc(Cl)c1O`, the INHIBITION was determined as 92.61%.
On to `CSCC(=O)N1CCCC(CCC(=O)N(C)CCc2ccccn2)C1` (stereo not drawn), for which the INHIBITION worked out at 28.62%.
`Cn1cc(N2CCN(c3ccc(C#N)cc3F)CC2=O)cn1`: the INHIBITION is 53.98%.
